Results on 24 compounds are retold here after PubChem BioAssay AID720509 (The Scripps Research Institute Molecular Screening Center, 2013).

The campaign covered roughly 370,000 compounds. About 760 (0.21%) were called active. The list comes from a sample in which actives are over-represented; it also holds similar structures and randomly drawn compounds. Values without a mark were called inactive.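 How the source made its calls: active means inhibition above a per-campaign cutoff: mean of compounds within control limits plus 3 SD (cut at about 15% in these data); inactive means the rest.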

Chain of Fibrinogen beta chain (Homo sapiens) (P02675 whole entry, looked up): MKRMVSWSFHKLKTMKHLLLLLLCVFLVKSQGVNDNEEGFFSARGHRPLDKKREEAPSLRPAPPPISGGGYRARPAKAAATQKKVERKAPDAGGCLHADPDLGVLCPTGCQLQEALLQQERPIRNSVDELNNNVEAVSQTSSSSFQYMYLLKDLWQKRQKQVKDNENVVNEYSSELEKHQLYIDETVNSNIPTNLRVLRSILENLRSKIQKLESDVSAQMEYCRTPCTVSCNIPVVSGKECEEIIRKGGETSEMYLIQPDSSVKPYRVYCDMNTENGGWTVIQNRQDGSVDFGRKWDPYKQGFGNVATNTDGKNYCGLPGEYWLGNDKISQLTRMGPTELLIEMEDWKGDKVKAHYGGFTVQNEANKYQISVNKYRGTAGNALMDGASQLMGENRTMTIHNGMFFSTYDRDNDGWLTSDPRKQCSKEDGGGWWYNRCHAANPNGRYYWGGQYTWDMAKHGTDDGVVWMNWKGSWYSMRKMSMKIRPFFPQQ

This assay addresses Fibrinogen beta chain (Homo sapiens) (UniProt P02675). The assay is described as follows: inhibitors of Tn6 peptide binding to fibrin DD(E), primary screen, biochemical, fluorescence polarization, human fibrin, Tn6 probe (AID 720509).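 Further: 0% = median of all compound wells on the plate and 100% = blocking peptide control.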 Conditions: Fibrin DD(E) TRITC-Tn6 fluorescence polarization displacement; at 8.3 µM; active compounds read high. A general note: Polarisation of emitted light reports the rotation of a fluorescent probe.
The term inhibition denotes the change of the read-out against control, counted positive when it falls. For `CCOc1ccc(C(=O)Nc2cc(Cl)ccc2-n2cncn2)cc1OC`, the inhibition is 2.72%.

Turning to `O=C(Nc1nsc(-c2ccccc2)n1)c1ccncc1`, the inhibition was 1.55%.

Take `CONc1nc2nonc2nc1NOC`: the inhibition is 15.3% (active).

With `O=C(COc1ccc(Cl)cc1)NCCSc1ccccc1`, the inhibition is -0.51%.

With `COc1ccc(C(CNC(=O)c2ccc(OCc3cscn3)cc2)N2CCCC2)cc1` (centres undefined), the inhibition is 2.19%.

Consider `Cc1cc(NC(=O)CCC(=O)N(Cc2ccccc2)C(C(=O)NC2CCCC2)c2ccc(C)o2)no1` (centres undefined), for which the inhibition was -2.98%.

As for `O=C(C(NS(=O)(=O)c1cccc2nsnc12)c1ccccc1)N1CCN(c2ccccc2)CC1` (centres undefined), the inhibition is 8.08%.

In the case of `O=C(NCCCn1ccnc1)C1CCCN(S(=O)(=O)c2cc(Cl)ccc2Cl)C1` (centres undefined), the inhibition was 1.05%.

For `Cc1oc2nc(SCC(=O)Nc3ccc(S(N)(=O)=O)cc3)nc(NC(=O)c3ccccc3)c2c1C`, the inhibition was 24.4% (active).

Consider `CC1CN(S(=O)(=O)c2cccc(C(F)(F)F)c2)CN1C(=O)N1CCOCC1` (centres undefined), for which the inhibition was -4.35%.

Take `CC(C)(C)c1cc(=O)n2c(nc3ccccc32)[nH]1`: the inhibition is -1.54%.

Consider `O=C(NCc1ccccc1)c1cccc(NC(=O)C2CCCCC2)c1`, for which the inhibition is 3.16%.

As for `Cc1ccc(OCCNC(=O)c2cccc(S(=O)(=O)N3CCN(Cc4ccccc4)CC3)c2)cc1`, the inhibition is 4.41%.

Take `COc1ccc(S(=O)(=O)N(CCCN2CCCC2=O)Cc2cc3c(C)ccc(C)c3[nH]c2=O)cc1`: the inhibition is -7.91%.

Regarding `CCCC1(C(=O)OCC)NC(c2ccc(N(C)C)cc2)C2C(=O)N(c3ccc4c(c3)OCCO4)C(=O)C21` (centres undefined), the inhibition was -9.09%.

As to `N#Cc1ccc(S(=O)(=O)NCC(=O)OCC(=O)NCCc2ccccc2)cc1`, the inhibition is -8.48%.

In the case of `O=S(=O)(NCc1ccccc1Cl)c1cnc[nH]1`, the inhibition was -4.95%.

For the compound `COCCn1c(SCC(=O)Nc2ccc3c(c2)CCC3)nc2ccccc2c1=O`, the inhibition is -3.38%.

With `O=C(NCc1ccccc1)c1ccc(CNc2c(N3CCCC3)c(=O)c2=O)cc1`, the inhibition was -2.33%.

On to `O=C(CC(NC(=O)c1ccccc1)c1ccccc1)Nc1ccc(F)c(F)c1` (centres undefined), for which the inhibition is 6.57%.

Take `O=c1cc(Cn2nnc(-c3ccc(Cl)cc3)n2)nc2sccn12`: the inhibition was 16.1% (active).

As to `CCOC(=O)N1CCN(S(=O)(=O)c2ccc(-n3cnnn3)cc2)CC1`, the inhibition is 7.12%.

As to `COc1cccc(NC(=O)Cn2c3ccc(F)cc3c3nc4n(c(=O)c32)CCS4)c1`, the inhibition was -7.55%.

As to `COC(=O)[C@]12C[C@H](CC(=O)NCc3cccc(C(F)(F)F)c3)C(=O)N(Cc3ccc4c(c3)OCO4)C1=C[C@H](COCc1ccccc1)O[C@@H]2C`, the inhibition is -3.35%.
